In the supplement of paper PMC10849652:
Of roughly 7,900 targets only a part is listed; those with a hit were picked by preference. About 0.6% of all pairs of compound and target were hits. A number with no mark means an inactive call.

How the values were obtained:
Assay in all cases: log2 fold change, soluble protein after heating vs DMSO (PISA); higher = thermal stabilisation; K562 cells, 10 uM, 30 min; active = over 0.2 and 3.5 SD of the protein, either way, in both replicates (recomputed)
bafetinib = compound: Cc1ccc(NC(=O)c2ccc(CN3CC[C@H](N(C)C)C3)c(C(F)(F)F)c2)cc1Nc1nccc(-c2cncnc2)n1 [bafetinib]
In short: (§1)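 Soluble protein was quantified by TMTpro 16plex LC-MS/MS after channel sums were equalised. It was obtained as the supernatant after 21,000xg for 90 min from pooled aliquots of K562 cells (2×10^6 cells/mL, 10 μM compound, 30 min) heated for 3 min across 48°C-58°C and extracted in PBS with 0.5% NP-40 at 4°C. Thermal stability values are relative to control samples and come from duplicates. They are given as log2 fold changes.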

[1] = compound: Cc1cccc(CC(=O)N2CCc3c2ccc(-c2cn(C)c4ncnc(N)c24)c3F)n1
In short: as §1

nilotinib = compound: Cc1cn(-c2cc(NC(=O)c3ccc(C)c(Nc4nccc(-c5cccnc5)n4)c3)cc(C(F)(F)F)c2)cn1 [nilotinib]
In short: as §1

[2] = compound: Cc1nc(Nc2n[nH]c3c2CN(C(=O)N[C@H](CN(C)C)c2ccccc2)C3(C)C)c2sccc2n1
In short: as §1

dasatinib = compound: Cc1nc(Nc2ncc(C(=O)Nc3c(C)cccc3Cl)s2)cc(N2CCN(CCO)CC2)n1 [dasatinib]
In short: as §1

[3] = compound: Cc1ncc(-c2ccnc(Nc3ccc(S(C)(=O)=O)cc3)n2)n1C(C)C
In short: as §1

[4] = compound: Cn1cc(-c2ccc3c(c2)CCN3C(=O)Cc2cccc(C(F)(F)F)c2)c2c(N)ncnc21
In short: as §1

[5] = compound: Cn1cc(-c2ccc3nnc(C(F)(F)c4ccc5ncccc5c4)n3n2)cn1
In short: as §1

tipifarnib = compound: Cn1cncc1[C@@](N)(c1ccc(Cl)cc1)c1ccc2c(c1)c(-c1cccc(Cl)c1)cc(=O)n2C [tipifarnib]
In short: as §1

mubritinib = compound: FC(F)(F)c1ccc(/C=C/c2nc(COc3ccc(CCCCn4ccnn4)cc3)co2)cc1 [mubritinib]
In short: as §1

UniProt Q8NBL1, sequence (Q8NBL1 whole entry, looked up): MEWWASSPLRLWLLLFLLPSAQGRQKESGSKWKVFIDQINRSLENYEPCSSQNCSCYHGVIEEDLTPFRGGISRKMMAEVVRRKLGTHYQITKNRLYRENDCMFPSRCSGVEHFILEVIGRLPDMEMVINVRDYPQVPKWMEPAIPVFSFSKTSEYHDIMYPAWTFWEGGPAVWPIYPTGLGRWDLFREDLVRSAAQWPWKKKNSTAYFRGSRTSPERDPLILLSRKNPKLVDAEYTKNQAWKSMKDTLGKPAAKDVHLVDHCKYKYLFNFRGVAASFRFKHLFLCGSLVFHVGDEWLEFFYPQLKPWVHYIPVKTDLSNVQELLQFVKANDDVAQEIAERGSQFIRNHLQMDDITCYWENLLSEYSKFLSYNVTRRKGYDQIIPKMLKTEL
UniProt P53801, sequence (P53801 whole entry, looked up): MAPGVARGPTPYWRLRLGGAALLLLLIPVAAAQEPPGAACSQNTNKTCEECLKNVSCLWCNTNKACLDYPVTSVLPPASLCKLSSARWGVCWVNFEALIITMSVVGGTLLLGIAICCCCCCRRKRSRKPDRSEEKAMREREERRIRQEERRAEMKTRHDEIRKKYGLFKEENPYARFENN
UniProt Q15365, sequence (Q15365 whole entry, looked up): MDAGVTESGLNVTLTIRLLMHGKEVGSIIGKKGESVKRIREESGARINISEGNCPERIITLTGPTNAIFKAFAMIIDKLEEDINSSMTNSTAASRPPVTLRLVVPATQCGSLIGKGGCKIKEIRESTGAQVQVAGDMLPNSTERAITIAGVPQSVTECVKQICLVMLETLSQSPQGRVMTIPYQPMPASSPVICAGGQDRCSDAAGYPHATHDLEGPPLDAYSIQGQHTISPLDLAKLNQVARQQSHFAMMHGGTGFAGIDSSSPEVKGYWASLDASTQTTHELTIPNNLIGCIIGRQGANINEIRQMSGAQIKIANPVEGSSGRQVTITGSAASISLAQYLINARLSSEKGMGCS
UniProt Q9Y5K3, sequence (Q9Y5K3 whole entry, looked up): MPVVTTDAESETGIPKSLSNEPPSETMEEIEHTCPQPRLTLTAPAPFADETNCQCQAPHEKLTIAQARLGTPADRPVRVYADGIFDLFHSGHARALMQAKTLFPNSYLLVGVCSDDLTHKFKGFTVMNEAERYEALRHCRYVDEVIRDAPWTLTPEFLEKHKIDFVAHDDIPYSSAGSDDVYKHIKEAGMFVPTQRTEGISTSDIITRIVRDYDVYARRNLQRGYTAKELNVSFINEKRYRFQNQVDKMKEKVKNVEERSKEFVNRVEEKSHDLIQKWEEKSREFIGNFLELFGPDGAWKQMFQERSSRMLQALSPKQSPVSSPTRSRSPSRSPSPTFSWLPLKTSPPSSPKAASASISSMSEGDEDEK
UniProt Q6WKZ4, sequence (Q6WKZ4 whole entry, looked up): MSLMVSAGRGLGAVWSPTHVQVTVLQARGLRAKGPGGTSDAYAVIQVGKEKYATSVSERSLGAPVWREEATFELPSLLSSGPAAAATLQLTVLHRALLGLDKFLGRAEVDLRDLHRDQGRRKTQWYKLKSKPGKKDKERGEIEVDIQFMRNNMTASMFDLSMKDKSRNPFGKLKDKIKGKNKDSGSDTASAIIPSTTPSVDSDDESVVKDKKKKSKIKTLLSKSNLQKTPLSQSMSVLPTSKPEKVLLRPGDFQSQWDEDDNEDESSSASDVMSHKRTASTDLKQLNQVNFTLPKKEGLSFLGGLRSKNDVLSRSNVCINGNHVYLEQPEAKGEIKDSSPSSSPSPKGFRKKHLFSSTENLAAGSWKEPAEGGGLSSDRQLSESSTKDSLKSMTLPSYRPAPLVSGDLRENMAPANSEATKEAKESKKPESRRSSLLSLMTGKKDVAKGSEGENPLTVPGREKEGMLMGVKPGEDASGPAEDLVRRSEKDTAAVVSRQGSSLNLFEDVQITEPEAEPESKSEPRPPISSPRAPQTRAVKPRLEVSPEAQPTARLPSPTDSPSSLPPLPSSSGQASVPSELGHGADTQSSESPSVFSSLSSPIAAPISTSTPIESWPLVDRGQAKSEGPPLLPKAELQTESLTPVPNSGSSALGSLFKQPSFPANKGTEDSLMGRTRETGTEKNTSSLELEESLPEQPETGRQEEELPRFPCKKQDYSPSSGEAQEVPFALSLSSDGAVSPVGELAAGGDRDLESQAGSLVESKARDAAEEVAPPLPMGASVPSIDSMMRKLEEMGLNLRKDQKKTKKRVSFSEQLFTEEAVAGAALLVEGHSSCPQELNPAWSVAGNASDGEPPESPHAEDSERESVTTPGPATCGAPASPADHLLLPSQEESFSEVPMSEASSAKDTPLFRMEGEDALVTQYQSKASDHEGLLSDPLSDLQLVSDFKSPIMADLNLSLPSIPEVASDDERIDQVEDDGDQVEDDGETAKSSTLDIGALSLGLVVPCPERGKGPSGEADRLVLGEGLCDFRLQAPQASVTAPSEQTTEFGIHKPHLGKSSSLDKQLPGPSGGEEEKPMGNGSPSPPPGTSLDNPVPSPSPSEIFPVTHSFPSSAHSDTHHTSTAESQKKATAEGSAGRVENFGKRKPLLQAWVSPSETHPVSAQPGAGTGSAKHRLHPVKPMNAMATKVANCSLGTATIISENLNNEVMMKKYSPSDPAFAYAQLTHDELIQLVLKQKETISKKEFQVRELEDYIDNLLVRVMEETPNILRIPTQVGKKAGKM
UniProt Q14671, sequence (Q14671 whole entry, looked up): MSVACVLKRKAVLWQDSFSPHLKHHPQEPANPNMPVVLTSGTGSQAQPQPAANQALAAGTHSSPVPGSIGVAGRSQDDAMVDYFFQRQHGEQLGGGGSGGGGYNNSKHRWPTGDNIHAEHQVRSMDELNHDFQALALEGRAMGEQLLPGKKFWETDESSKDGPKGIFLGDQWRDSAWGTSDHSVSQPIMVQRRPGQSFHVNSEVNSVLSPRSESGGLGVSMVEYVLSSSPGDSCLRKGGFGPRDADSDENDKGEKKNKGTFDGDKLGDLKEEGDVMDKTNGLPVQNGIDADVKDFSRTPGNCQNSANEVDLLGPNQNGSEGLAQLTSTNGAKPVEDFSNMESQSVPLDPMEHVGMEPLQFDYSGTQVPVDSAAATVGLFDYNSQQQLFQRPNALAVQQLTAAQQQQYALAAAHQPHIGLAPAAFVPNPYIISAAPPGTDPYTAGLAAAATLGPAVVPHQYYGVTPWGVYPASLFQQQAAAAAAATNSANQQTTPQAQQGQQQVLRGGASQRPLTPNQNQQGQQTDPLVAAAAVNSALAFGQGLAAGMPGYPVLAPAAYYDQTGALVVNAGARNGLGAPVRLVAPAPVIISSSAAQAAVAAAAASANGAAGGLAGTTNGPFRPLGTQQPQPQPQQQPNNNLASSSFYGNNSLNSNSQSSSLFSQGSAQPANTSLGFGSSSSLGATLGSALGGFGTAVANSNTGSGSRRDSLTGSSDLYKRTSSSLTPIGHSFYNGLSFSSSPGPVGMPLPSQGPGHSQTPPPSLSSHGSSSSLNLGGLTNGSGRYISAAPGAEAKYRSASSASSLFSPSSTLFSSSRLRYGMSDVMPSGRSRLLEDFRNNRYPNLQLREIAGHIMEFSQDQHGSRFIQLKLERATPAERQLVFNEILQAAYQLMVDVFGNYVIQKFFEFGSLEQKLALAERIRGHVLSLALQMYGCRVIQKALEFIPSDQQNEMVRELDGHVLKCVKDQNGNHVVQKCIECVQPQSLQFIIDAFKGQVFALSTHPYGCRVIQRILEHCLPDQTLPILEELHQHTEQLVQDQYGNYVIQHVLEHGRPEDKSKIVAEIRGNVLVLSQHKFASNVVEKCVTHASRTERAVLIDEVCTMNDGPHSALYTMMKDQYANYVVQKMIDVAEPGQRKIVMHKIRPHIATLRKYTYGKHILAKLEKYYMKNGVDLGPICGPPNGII
UniProt Q8NEB9, sequence (Q8NEB9 whole entry, looked up): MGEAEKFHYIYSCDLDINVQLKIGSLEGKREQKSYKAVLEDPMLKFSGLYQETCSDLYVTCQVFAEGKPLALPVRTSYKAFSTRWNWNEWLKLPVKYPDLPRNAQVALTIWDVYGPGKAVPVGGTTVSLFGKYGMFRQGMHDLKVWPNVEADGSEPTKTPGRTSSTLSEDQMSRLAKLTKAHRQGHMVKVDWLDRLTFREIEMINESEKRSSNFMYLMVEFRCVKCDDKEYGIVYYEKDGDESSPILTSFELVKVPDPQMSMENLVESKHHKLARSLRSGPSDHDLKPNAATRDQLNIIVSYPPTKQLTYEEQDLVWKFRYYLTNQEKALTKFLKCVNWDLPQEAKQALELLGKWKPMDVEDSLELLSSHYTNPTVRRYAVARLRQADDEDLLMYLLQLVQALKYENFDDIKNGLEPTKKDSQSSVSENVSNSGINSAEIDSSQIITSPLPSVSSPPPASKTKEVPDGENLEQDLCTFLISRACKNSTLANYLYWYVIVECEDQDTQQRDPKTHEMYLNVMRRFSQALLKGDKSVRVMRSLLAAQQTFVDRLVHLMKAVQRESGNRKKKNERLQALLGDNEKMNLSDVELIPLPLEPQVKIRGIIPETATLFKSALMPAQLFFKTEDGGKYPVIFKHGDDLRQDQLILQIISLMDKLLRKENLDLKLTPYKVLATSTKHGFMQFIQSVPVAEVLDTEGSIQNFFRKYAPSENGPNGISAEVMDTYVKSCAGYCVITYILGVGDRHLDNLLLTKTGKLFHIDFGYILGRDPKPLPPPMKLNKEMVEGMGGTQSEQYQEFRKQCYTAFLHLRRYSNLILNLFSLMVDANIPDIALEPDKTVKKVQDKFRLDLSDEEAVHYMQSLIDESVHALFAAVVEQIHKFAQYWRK
UniProt Q9Y3C6, sequence (Q9Y3C6 whole entry, looked up): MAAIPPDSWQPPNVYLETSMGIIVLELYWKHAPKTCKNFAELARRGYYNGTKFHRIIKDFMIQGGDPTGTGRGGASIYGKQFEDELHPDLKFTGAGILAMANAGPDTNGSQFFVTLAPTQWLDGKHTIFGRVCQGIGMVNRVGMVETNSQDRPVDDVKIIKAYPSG
UniProt Q15126, sequence (Q15126 whole entry, looked up): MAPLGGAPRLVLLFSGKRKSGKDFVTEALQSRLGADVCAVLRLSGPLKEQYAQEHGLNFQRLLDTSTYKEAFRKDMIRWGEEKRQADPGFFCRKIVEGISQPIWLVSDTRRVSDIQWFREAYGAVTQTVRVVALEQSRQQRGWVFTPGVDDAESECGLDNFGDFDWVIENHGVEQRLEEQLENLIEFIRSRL

Target | log2 fold change (bafetinib) | log2 fold change [1] | log2 fold change (nilotinib) | log2 fold change [2] | log2 fold change (dasatinib) | log2 fold change [3] | log2 fold change [4] | log2 fold change [5] | log2 fold change (tipifarnib) | log2 fold change (mubritinib)
PCYT1B (UniProt Q9Y5K3) | -0.193 | -0.068 | -1.28 (active) | -0.105 | -0.142 | -0.089 | -0.024 | -0.037 | -0.053 | 0.168
RAB11FIP1 (UniProt Q6WKZ4) | -0.042 | 0.12 | 0.049 | -0.198 | -0.037 | -0.172 | 0.008 | 0 | 0.003 | 0.003
PPIL1 (UniProt Q9Y3C6) | 0.024 | -0.002 | -0.029 | 0.046 | -0.042 | 0.073 | -0.063 | -0.022 | -0.088 | 0.01
PI4K2B (UniProt Q8TCG2) | -0.084 | 0 | 0.124 | -0.052 | -0.101 | -0.167 | 0.11 | 0.146 |  | 0.053
PIK3C3 (UniProt Q8NEB9) | 0.065 | -0.011 | 0.043 | -0.039 | -0.04 | 0.202 | -0.035 | -0.006 | 0.047 | 0.042
POGLUT1 (UniProt Q8NBL1) | 0.009 | 0.122 | -0.001 | 0.03 | 0.024 | -0.049 | -0.022 | -0.073 | 0.048 | -0.046
PATL1 (UniProt Q86TB9) | -0.007 | 0.034 |  |  | -0.032 |  | 0.08 | -0.013 | 0.039 | -0.04
PCBP1 (UniProt Q15365) | -0.007 | 0.033 | -0.057 | -0.086 | -0.111 | -0.026 | 0.064 | -0.004 | -0.119 | -0.011
POLR2D (UniProt O15514) | 0.009 | -0.076 | -0.028 | 0.122 | -0.013 | 0.202 | -0.036 | 0.034 | -0.01 | 0.052
PKN2 (UniProt Q16513) | 0.068 | 0.062 | 0.125 | -0.219 | -0.138 | 0.051 | 0.016 | 0.01 | -0.059 | 0.048
PUM1 isoform 3 (UniProt Q14671) | -0.062 | 0.006 | -0.047 | -0.066 | -0.044 | -0.014 | 0.01 | 0 | -0.015 | 0.007
PEX13 (UniProt Q92968) | -0.159 | 0.106 | -0.046 | 0 | 0.014 | 0.035 | -0.071 | -0.075 | -0.027 | 0.042
PTTG1IP (UniProt P53801) | -0.105 | -0.053 | -0.061 | 0.054 | -0.002 | -0.099 | 0.036 |  | 0.036 | -0.012
PMVK (UniProt Q15126) | 0.057 | -0.203 | -0.214 | -0.064 | -0.308 | -0.139 | -0.098 |  |  | -0.025
